Source: PubChem BioAssay (NCI)
About 79,000 compounds went through this panel and 15% of them were active in at least one assay; those are over-represented in the sample as a whole. Calls of active or inactive are those of the source. No stated cut-off is given here; in the data, active means growth inhibition above about 70%; inactive means the rest.

Columns and labels:
[1] = NCI Yeast Anticancer Drug Screen. Data for the rad50 strain (AID 155);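 further: 0% = growth of vehicle-only cultures of the same strain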; conditions: S. cerevisiae rad50 strain growth inhibition, active compounds read high
Outline: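 A DNA repair-deficient yeast mutant serves as the test organism; compound-induced growth inhibition is calculated against vehicle-treated cells.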

[2] = NCI Yeast Anticancer Drug Screen. Data for the sgs1 mgt1 strain (AID 161);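 further: 0% = growth of cultures given vehicle only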; conditions: S. cerevisiae sgs1 mgt1 strain, active compounds read high
Outline: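 Read-out: growth inhibition vs vehicle controls. Cells: mutant yeast strain deficient in DNA damage repair.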

[3] = NCI Yeast Anticancer Drug Screen. Data for the cln2 rad14 strain (AID 165);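 further: 0% = growth equal to vehicle treated cultures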; conditions: S. cerevisiae cln2 rad14 strain, active compounds read high
Outline: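 Each compound was tested on cln2 rad14 yeast. Inhibition of growth was calculated against vehicle-exposed controls.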

[4] = NCI Yeast Anticancer Drug Screen. Data for the bub3 strain (AID 167); conditions: S. cerevisiae bub3 mutant strain, active compounds read high
Outline: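 Inhibition values come from growth of compound-treated mutant yeast normalised to vehicle-treated controls.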

[5] = NCI Yeast Anticancer Drug Screen. Data for the mlh1 rad18 strain (AID 175); conditions: S. cerevisiae mlh1 rad18 strain growth inhibition, active compounds read high
Outline: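 Vehicle-treated cultures served as the reference for growth inhibition in a yeast strain carrying DNA damage repair alterations exposed to each compound.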

[6] = NCI Yeast Anticancer Drug Screen. Data for the mec2-1 strain (AID 157); conditions: S. cerevisiae mec2-1 strain, active compounds read high
Outline: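 Vehicle-treated cultures served as reference for growth inhibition of compound-exposed mec2-1 yeast.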

[7] = at 5.0 µM (retest, dose inferred, filed as 0.5)
[8] = at 50.0 µM (retest, dose inferred, filed as 5.0)

Measured: growth inhibition

COc1c(/C=C/C=O)cc2c(c1OC)OCO2
active: [1]; [8] 73%
inactive: [1]; [7] 26% | [1]; at 50.0 µM -1.75% | [2]; [7] 31% | [2]; [8] 57% | [2]; at 50.0 µM 19.1% | [3]; [7] 27% | [3]; [8] 50% | [3]; at 50.0 µM 20.4% | [4]; [7] 21% | [4]; [8] 54% | [4]; at 50.0 µM 13.5% | [5]; [7] 25% | [5]; [8] 61% | [5]; at 50.0 µM -11.8%

COc1cccc(NC(=O)C(C#N)=C(SC)SC)c1
active: [1]; [8] 96% | [6]; [8] 92% | [2]; [8] 95% | [2]; at 50.0 µM 91.2% | [5]; at 50.0 µM 90%
inactive: [1]; [7] 30% | [6]; [7] 25% | [2]; [7] 49% | [3]; [7] 34% | [3]; [8] 41% | [3]; at 50.0 µM 43% | [5]; [7] 23% | [5]; [8] 59%

Cc1cc(=O)oc2cc(O)cc(O)c12
inactive: [1]; [7] 0% | [1]; [8] -1% | [1]; at 50.0 µM 16.5% | [6]; [7] -4% | [6]; [8] -2% | [6]; at 50.0 µM -8.95% | [3]; [7] 0% | [3]; [8] -11% | [3]; at 50.0 µM -18.6% | [4]; [7] -3% | [4]; [8] 6% | [4]; at 50.0 µM -14.7% | [5]; [7] -5% | [5]; [8] 1% | [5]; at 50.0 µM 6.8%

CCC(C)(CC)c1ccc(O)cc1
inactive: [1]; [7] 14% | [6]; [7] -1% | [6]; [8] 45% | [2]; [7] -3% | [3]; [7] -2% | [3]; [8] 23% | [4]; [7] 0% | [4]; [8] 44% | [5]; [7] 33%
active: [1]; [8] 78% | [2]; [8] 77% | [5]; [8] 76%

O=C(c1ccccc1)N(CCCl)C(=O)N(CCCl)C(=O)c1ccccc1
inactive: [1]; [7] 47% | [1]; [8] 56% | [6]; [7] 68% | [6]; [8] 52% | [6]; at 50.0 µM 48.9% | [2]; [7] -7% | [2]; [8] 68% | [3]; [7] 45% | [3]; [8] 56% | [5]; [7] 31% | [5]; [8] 36% | [5]; at 50.0 µM 68%
active: [1]; at 50.0 µM 78%

COCc1c(C#N)c(Cl)nc(C)c1[N+](=O)[O-]
active: [1]; [8] 76% | [6]; [8] 90% | [2]; [8] 94% | [3]; [8] 94% | [4]; [8] 97% | [5]; [8] 94%
inactive: [1]; [7] 14% | [6]; [7] 7% | [2]; [7] 14% | [3]; [7] 2% | [4]; [7] 8% | [5]; [7] 0%

CC(/C=N/NC(N)=S)Cc1ccc(C(C)C)cc1 (stereo not given)
inactive: [1]; [7] 28% | [6]; [7] 45% | [5]; [7] 32%
active: [1]; [8] 82% | [1]; at 50.0 µM 91.3% | [6]; [8] 74% | [6]; at 50.0 µM 92.5% | [2]; [7] 98% | [2]; [8] 97% | [3]; [7] 98% | [3]; [8] 98% | [4]; [7] 99% | [4]; [8] 97% | [5]; [8] 74% | [5]; at 50.0 µM 91.1%

O=C1/C(=C\c2ccc([N+](=O)[O-])cc2)CS(=O)(=O)C/C1=C/c1ccc([N+](=O)[O-])cc1
active: [1]; [7] 81% | [1]; [8] 96% | [6]; [7] 97% | [6]; [8] 98% | [2]; [7] 93% | [2]; [8] 96% | [2]; at 50.0 µM 87.2% | [3]; [7] 91% | [3]; [8] 97% | [3]; at 50.0 µM 86.8% | [4]; [7] 97% | [4]; [8] 99% | [4]; at 50.0 µM 87.6% | [5]; [7] 94% | [5]; [8] 96%

O=C(/C(Cl)=N/O)c1ccc(-c2ccccc2)cc1
inactive: [1]; [7] 8% | [6]; [7] 5% | [6]; at 50.0 µM 59.4% | [3]; [7] 15% | [4]; [7] 6% | [5]; [7] 13%
active: [1]; [8] 97% | [1]; at 50.0 µM 99.3% | [6]; [8] 98% | [3]; [8] 93% | [3]; at 50.0 µM 99.2% | [4]; [8] 97% | [4]; at 50.0 µM 99.7% | [5]; [8] 97% | [5]; at 50.0 µM 99.3%

COC(=O)c1nc(=S)[nH]c(C(=O)OC)c1C(=O)c1ccc(Cl)c(Cl)c1
active: [1]; [8] 98% | [1]; at 50.0 µM 99.5% | [2]; [8] 98% | [2]; at 50.0 µM 99.3% | [3]; [8] 95% | [3]; at 50.0 µM 98.5% | [4]; [8] 98% | [4]; at 50.0 µM 98.2% | [5]; [8] 99% | [5]; at 50.0 µM 99.2%
inactive: [1]; [7] -8% | [2]; [7] 7% | [3]; [7] 4% | [4]; [7] 0% | [5]; [7] 11%

O=C(NNc1ccccc1)OCc1ccccc1
inactive: [1]; [7] 41% | [1]; at 50.0 µM 55% | [6]; [7] 43% | [6]; at 50.0 µM 20.5% | [2]; [7] 42% | [3]; [7] 55% | [4]; [7] 50% | [5]; [7] 29% | [5]; at 50.0 µM 32.5%
active: [1]; [8] 79% | [6]; [8] 86% | [2]; [8] 95% | [3]; [8] 97% | [4]; [8] 94% | [5]; [8] 84%
